The text below walks through data of paper PMC12136788.

To fix the notation:
B1: ENSG00000070961:be:win_1201|CDS|ENSG00000070961|bound_else_gene|NA|bound_elsewhere_windowed (ssRNA)
RNA: GGGAGUUCUACAGUCCGACGAUCAAAAGACCAUGGCUUGCUGAGUGCACACCAAUUUAUAUACAAUACUUUGUGAAGUUCUUCAUUAUUGGAGUUACAGUUUUAGUGGUCGCAGUGCCAGAAGGUCUUCCACUUGCAGUCACGCAACAGAGGAUUGAGCAUCA
B2: chr5:150401636:150402250:-|three_prime_utr|ENSG00000019582|control|control|control (ssRNA)
RNA: GGGAGUUCUACAGUCCGACGAUCCUGCUGCCCAAUCUCCAUCUGUCAACAGGGGCGUGAGGUCCCAGGAAGUGGCCAAAAGCUAGACAGAUCCCCGUUCCUGACAUCACAGCAGCCUCCAACACAAGGCUCCAAGACCUAGGCCAACAGAGGAUUGAGCAUCA
B3: chr5:40972473:40972581:+|CDS|ENSG00000112936|unk|FALSE|unique (ssRNA)
RNA: GGGAGUUCUACAGUCCGACGAUCAAAACCUUUCUACACAGUUGGUGAGAAGGUGACUGUUUCCUGUUCAGGUGGCAUGUCCUUAGAAGGUCCUUCAGCAUUUCUCUGUGGCUCCAGCCUUAAGUGGAGUCCUGAGAUGAAGAACAACAGAGGAUUGAGCAUCA
B4: ENSG00000096070:stop:overlap|stop_codon|ENSG00000096070|stop_codon|NA|stop_codon (ssRNA)
RNA: GGGAGUUCUACAGUCCGACGAUCAGAAGGAUCCUGCACACAUCUUCGCAGAACCAGUCAACUUGAGUGAGGUUUUAUAUGUUUAGGUUCCAGAUUACCUGGAAUUCAUAUCCAAGCCAAUGGAUUUUUCUACUAUGAGGCGGACAACAGAGGAUUGAGCAUCA
B5: chr3:46835109:46836203:-|three_prime_utr|ENSG00000160808|control|control|control (ssRNA)
RNA: GGGAGUUCUACAGUCCGACGAUCUGAAGGCACAAGCUGUUCCAGUAUAAUAAAGAAAAUAAUUAAAUUAAGAAAAGUUAUACUAGAAAUAAGAUAUAGGUAUGAUUAUUAUUAAUCAUUAGUUUGUAGUAUUACUUUGUUCUACAACAGAGGAUUGAGCAUCA
B6: chr16:3436009:3436110:-|3pUTR|ENSG00000167981|unk|total|mutant (ssRNA)
RNA: GGGAGUUCUACAGUCCGACGAUCAUUAAAAUGAAGGCUCUUGCUAAAGUUAUUUUAAUUUUGUUUACGCCGUUUCUGACUUUCCGAAGGAGGAGAAUUUAUUUAUAUUUUGCCAGUUCUGCAGACAUAUCCCGGAAAGUAAAUCAACAGAGGAUUGAGCAUCA
B7: chr15:67202635:67202736:-|3pUTR|ENSG00000103591|msi1|total|mutant (ssRNA)
RNA: GGGAGUUCUACAGUCCGACGAUCUGCCAAAAUUGCCCUUAUCAUGUUGGCUGCCUGACUUGUUUACCGGGUCCCCUUAAUUUCCGUUUUCCGCCGGAGGUUAAGGAGAAAUCUUUUUUUUCCUCAGUAUAUUGUAAGAGAGUGCAACAGAGGAUUGAGCAUCA
B8: chr15:67202635:67202736:-|3pUTR|ENSG00000103591|msi1|FALSE|unique (ssRNA)
RNA: B7 RNA with C66U, C67A, C83U, C84A, C90U, C91A, C93U, C94A
B9: chr13:42886387:42888493:-|three_prime_utr|ENSG00000133106|control|control|control (ssRNA)
RNA: GGGAGUUCUACAGUCCGACGAUCCAUAUUUAAUCUCUACUGCCAGGGAAAUGCUACAUUAUUUUUCUAAUUGGAAGUAUAAUUAGAGUGAUGUUGGUAGGGUAGAAAAAGAGGGAGUCACUUGAUGCUUUCAGGUUAAUCAGACAACAGAGGAUUGAGCAUCA
B10: chr3:100749155:100750494:-|three_prime_utr|ENSG00000154175|control|control|control (ssRNA)
RNA: GGGAGUUCUACAGUCCGACGAUCUGCCGCAUUCAUUUAAAGCUAUUUUGUUUACUAUGUAUAAAAGUCUACAAUCUAAUUAAUAGCAAUACUAGAUGUUUAUUAUUAGAAAAGAUUGCUGAGAGUAUUUAUCAGGUUUUACAACAACAGAGGAUUGAGCAUCA
B11: chr1:183143318:183143419:+|3pUTR|ENSG00000135862|msi1|FALSE|unique (ssRNA)
RNA: GGGAGUUCUACAGUCCGACGAUCACAUCCUGUGCCAAAGGUAUUGGUCAUUUAGAAUGUCGGUAGCCAUCCAUCAGUGCUUUUAGUUAUUAUGAGUGUAGGACACUGAGCCAUCCGUGGGUCAGGAUGCAAUUAUUUAUAAAACAACAGAGGAUUGAGCAUCA
B12: chr6:1612588:1612689:+|3pUTR|ENSG00000054598|msi1|FALSE|unique (ssRNA)
RNA: GGGAGUUCUACAGUCCGACGAUCUUUAUUCAUGGACUUGUUUUAAAAUGUAAAUUGCAACAUAGUAAUUUAUUUUUAAUUUGUAGUUGGAUGUCGUGGACCAAACGCCAGAAAGUGUUCCCAAAACCUGACGUUAAAUUGCCUCAACAGAGGAUUGAGCAUCA
B13: chr1:16124349:16124452:-|3pUTR|ENSG00000142627|msi1|FALSE|unique (ssRNA)
RNA: GGGAGUUCUACAGUCCGACGAUCUUUGUUUUGUUGGACAUUUUUUUCGAAUCUUAAUUUAUUAUUUUUUUUAUAUUUAUUGUUAGAAAAUGACUUAUUUCUGCUCUGGAAUAAAGUUGCAGAUGAUUCAAACCGAUCUUGGCUCAACAGAGGAUUGAGCAUCA
B14: ENSG00000070961:be:win_4051|3pUTR|ENSG00000070961|bound_else_gene|NA|bound_elsewhere_windowed (ssRNA)
RNA: GGGAGUUCUACAGUCCGACGAUCAUUUCUGCUGUUGGCUGUUAAUAAUUUGGAUUAUUUAUGUUUAUAAAUGAUACAGAUCUGUUUACAAGGUUUGUAGAUACUUUUUUUGUUCCUGUUCAUAGAUGGGAAGCUUCCUUAUAACAACAGAGGAUUGAGCAUCA
B15: chr1:183143318:183143419:+|3pUTR|ENSG00000135862|msi1|total|mutant (ssRNA)
RNA: B11 RNA with U52C, A53C, U63C, A64C, U83C, A84C, U98C, A99C
B16: chr16:3436009:3436110:-|3pUTR|ENSG00000167981|unk|FALSE|unique (ssRNA)
RNA: B6 RNA with C69U, C70A, C83U, C84A, C131U, C132A

Residue numbers refer to the chain shown, from its start. Whole data set: some 5,800 sequences, median “enrichment r” near 0.54, cut for the highest 2% near 16. Only a selection was taken, and the highest values are over-represented in it overall.

Chain of MSI1 full-length (Q61474 whole entry): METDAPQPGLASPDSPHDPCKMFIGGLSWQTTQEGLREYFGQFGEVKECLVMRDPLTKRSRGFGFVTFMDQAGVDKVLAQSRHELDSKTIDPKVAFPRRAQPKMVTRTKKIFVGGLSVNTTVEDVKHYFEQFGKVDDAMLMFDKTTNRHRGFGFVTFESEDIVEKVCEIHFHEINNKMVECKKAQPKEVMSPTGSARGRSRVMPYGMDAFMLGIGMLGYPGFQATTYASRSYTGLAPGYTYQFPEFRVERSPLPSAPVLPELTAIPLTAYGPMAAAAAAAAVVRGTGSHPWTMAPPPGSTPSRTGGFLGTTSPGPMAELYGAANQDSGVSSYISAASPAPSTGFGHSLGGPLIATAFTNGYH

This test has as its target MSI1 full-length (mouse, UniProt Q61474 1-362). Nature of the test: nsRBNS (natural sequence RNA bind-n-seq); RBNS binding buffer (assumed for nsRBNS): 25 mM Tris pH 7.5, 150 mM KCl, 3 mM MgCl2, 0.01% Triton X-100, 500 ug/ml BSA, 20 U/ml SUPERase-In, 4 C; UNK is unkempt and MSI1 is Musashi-1; names of the RNAs are library labels; protein concentration not given here; high values mean tight binding.
B1 came in with a binding signal of 1.51 enrichment R.

Turning to B2, the binding signal was 0.462 enrichment R.

As for B3, the binding signal came to 0.339 enrichment R.

B4: the binding signal amounted to 0.383 enrichment R.

As to B5, the binding signal was found to be 24.8 enrichment R.

B6 gave a binding signal of 0.68 enrichment R.

B7: the binding signal worked out at 0.438 enrichment R.

For the molecule B8, the binding signal turned out to be 32.9 enrichment R.

In turn, B9 yielded a binding signal of 0.46 enrichment R.

The molecule B10 had a binding signal of 4.63 enrichment R.

B11: the binding signal is 34.2 enrichment R.

On to B12, for which the binding signal stood at 0.311 enrichment R.

As to B13, the binding signal turned out to be 4.58 enrichment R.

In turn, B14 showed a binding signal of 1.02 enrichment R.

As to B15, the binding signal stood at 0.319 enrichment R.

B16: the binding signal was 19.1 enrichment R.
